Assay outcomes as filed in PubChem BioAssay.
Shiga inhibitor: blocks Shiga toxin action in Vero cells; Vero cells, Shiga toxin protein synthesis inhibition reporter; inhibition, % at 38.7 µM; 290,000 compounds, 9.2% hits; in the data active = inhibition mostly above about 28%, no sharp cut-off; inactive = mostly below about 43%; note: 0% is about no effect
Marburg entry inh: blocks Marburg virus binding to or entry into cells. Marburg virus pseudotyped entry inhibition, cell reporter. Potency, µM (highest dose often 37.8 µM), for inactives: at the top dose activity change, negative = inhibition, actives largely listed as inhibitors. 300,000 compounds, 1.8% hits; calls by dose curve; tested in HEK293 cells; note: potency is the fitted concentration of half-maximal effect; % is set by controls: 0 for no effect and ±100 for the full control effect
LASV entry inh: blocks Lassa virus binding to or entry into cells | Lassa virus pseudotype entry inhibition, cell reporter | Potency, µM (series often up to 37.9 µM), without a hit: top-dose activity change, negative = inhibition, hits mostly inhibitors | 300,000 compounds, 1.2% hits; calls by dose curve; tested in HEK293 cells; note: potency is the fitted concentration of half-maximal effect; % is set by controls: 0 for no effect and ±100 for the full control effect; nearly all actives have a fitted effect of over 50% in size
AMA1-RON2 inh: AMA1-RON2 (P. falciparum) interaction inhibition | AlphaScreen AMA1-biotinylated RON2 peptide binding | Potency, µM (highest dose often 58.2 µM), for the others: at the highest dose activity change, negative = inhibition, actives largely listed as inhibitors | 360,000 compounds, 0.2% hits; active = well fitted inhibition curve with a large enough effect; inconclusive = small, poorly fitted or top-dose-only effect; inactive = no such curve, though single readings can be large or run the other way;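 note: potency is the fitted concentration of half-maximal effect; 0% = vehicle wells and -100% = peptide control; nearly all actives have a fitted effect of over 45% in size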
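AMA1 (3D7) with his tag at 25 nM final met compounds first, then biotinylated RON2 peptide at 25 nM; detection used donor plus acceptor beads, 10 µg/mL apiece, read by AlphaScreen after 30 min at room temperature.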
CHX counter: counter-screen for Shiga toxin inhibitors: cycloheximide protein synthesis inhibition; cell reporter, cycloheximide protein synthesis inhibition counterscreen; max response, %; 300,000 compounds, 12% hits; in the data active = max response mostly above about 13%, no sharp cut-off; inactive = mostly below about 14%; note: read at 38.3 µM for the half of the compounds with a filed dose; 0% is about no effect
The depositor's hits bear a star; i = inactive; ? = inconclusive; . = no result given; + = active, no number; [ ] = dose if it differs, or a comment. This excerpt belongs to a sample that is enriched for hits.

SMILES	Shiga inhibitor	Marburg entry inh	LASV entry inh	AMA1-RON2 inh	CHX counter
Cc1cc(Br)c(NC(=O)CN(C)CCOc2ccccc2)c(Br)c1	24	.	.	45%	11*
CCOC(=O)Cc1csc(NC(=O)c2ccc(C)cc2)n1	91*	-3%[46.1 µM]	.	-8%	34*
Nc1ccccc1SC/C=C/CSc1ccccc1N	68*	24%	-22%	-14%	37*
Cc1ccc(O)c(NC(=O)c2noc3c2CCc2ccccc2-3)c1	87*	?	10%[46.1 µM]	5%	43*
CCOc1ccc2c(c1)c(=O)c(S(=O)(=O)c1ccccc1)cn2CC(=O)Nc1ccccc1OC	.	-16%[46.1 µM]	-22%[46.1 µM]	.	.
Cc1ccc(C(=O)NCCc2nnc3ccc(SCC(=O)N4CCCCC4)nn23)cc1	17	-11%	-1%	-13%	16
Cn1c(=O)c(C(=O)Nc2ccccc2S(N)(=O)=O)c(O)c2ccccc21	22	.	.	97%	13*
COc1cccc(Nc2nc(CC(C)=O)ns2)c1	60*	6%	-10%	19%	19*
CC(C)c1ccc(NC(=O)CN2C(=O)c3cccc4cccc2c34)cc1	.	.	-23%[46.1 µM]	.	.
CC(=O)Nc1sc(N/N=C\c2ccco2)nc1-c1cccs1	33	3%	2%	7%	12*
O=C(CSc1cn(CCNC(=O)c2cccs2)c2ccccc12)NCc1ccccc1	15	-3%	.	-3%	11*
CCC(C)c1ccc(OCc2ccc(C(=O)O)o2)cc1 (stereo not given)	105*	?	?	-12%	71*
Cc1ccsc1/C=N/NC(=O)c1ccco1	46*	?	9%	-5%	24*
COc1ccc(OC[C@H]2CN3[C@H](c4ccc(Br)cc4)[C@H](C)CC[C@H]3C(=O)O2)cc1	.	-7%[14.2 µM]	.	.	.
CCCn1nnc(NC(=O)c2ccc(OCC)c(Cl)c2)n1	33	13%	-13%	6%	20*
Cc1ccccc1NC(=O)COc1ccccc1C	27	.	.	11%	16*
COc1ccc2c(c1OC)C(=O)OC2Nc1ccccn1 (stereo not given)	-20	9%	13%	5%	4
COc1ccc(/C=C/C(=O)Oc2ccc(C)c(C)c2)cc1OC	44	14%[46.1 µM]	-5%	-5%	16
COc1ccccc1C(=O)N1CCN(c2nc3cc(C)cc(C)c3cc2C#N)CC1	.	.	.	-1%	.
CC(C)N(C(=O)[C@H]1C[C@H](CC(=O)NCCCn2ccnc2)C(=O)N2CCc3c([nH]c4cc(CCC(=O)N(C)C)ccc34)[C@]12C)C(C)C	.	.	.	-7%	.
O=C(c1nn2c(C(F)(F)F)cc(-c3cccs3)nc2c1Br)N1CCCc2ccccc21	16	17%	10%	5%	21*
Nc1cc(Nc2ccc(Br)cc2)nc(N)n1	70*	-29%[46.1 µM]	13%[46.1 µM]	16%	40*
CC(=O)c1ccc(S(=O)(=O)Nc2ccc(C(=O)NCCCn3ccnc3)cc2)cc1	.	.	.	0%	.
O=C(COc1ccc2c3c(c(=O)oc2c1)CCC3)Nc1ccccn1	19	.	.	7%	20*
COc1ccc(C(=O)CSc2nc(N)nc(SC)c2C#N)cc1	5	-10%	-3%	-6%	3
SMILES	Shiga inhibitor	Marburg entry inh	LASV entry inh	AMA1-RON2 inh	CHX counter
COc1ccc(-n2nc(C(=O)NCC(=O)N3CCC(C)CC3)c3ccccc3c2=O)cc1	48*	2%[46.1 µM]	.	-25%	33*
CCc1ccc2oc(-c3ccc(NC(=O)c4cccc(Cl)c4Cl)cc3)nc2c1	.	.	-27%[46.1 µM]	.	.
Nc1ccccc1-c1ccc(Cl)cc1	.	7%	?	-10%	.
Cc1cccc(N2CCN(C(=O)CN3C(=O)NC(C)(C4CC4)C3=O)CC2)c1C (stereo not given)	.	24%	10%	8%	.
COc1cccc(NC(=O)COC(=O)C2C3CC4OC(=O)C2C4C3)c1 (stereo not given)	29	-4%[46.1 µM]	10%	2%	21*
CC(C)c1ccc(C(=O)CC2(O)C(=O)N(CN3CCOCC3)c3ccccc32)cc1 (stereo not given)	64*	12%	16%	-1%	39*
O=C(Nc1ccc2c(c1)OCCO2)NC12CC3CC(CC(C3)C1)C2	108*	?	-12%	-7%	49*
COc1ccc(/C=C/C(=O)c2ccc(O)cc2)cc1	64*	.	.	-5%	37*
O=C1OC(c2cccs2)=N/C1=C\c1ccc(-c2cccc(Cl)c2)o1	-3	-16%	-22%	-17%	2
CCN(CC)c1ccc(NC(=O)C2CC3CCC2C3)cc1 (stereo not given)	107*	?	10%	-28%	51*
Cc1ccc(S(=O)(=O)NCC(C)n2cncn2)cc1C (stereo not given)	18	20%[46.1 µM]	-7%[46.1 µM]	-6%	-7
Cn1c(/C(C#N)=C/c2ccc(O)cc2)nc2ccccc21	47*	.	.	-10%	50*
O=C(Nc1cccc2cccnc12)c1ccc(Cl)cc1	45*	2%[46.1 µM]	19%[46.1 µM]	16%	37*
O=C(NCC(=O)N1CCN(Cc2ccccc2)CC1)c1ccc(Br)cc1	-2	?	7%[46.1 µM]	-1%	1
Cc1nnc(NC(=O)c2cc3n(n2)C(C(F)(F)F)CC(C2CC2)N3)s1 (stereo not given)	0	16%	3%	50%	-2
O=c1[nH][nH]c(=O)n1-c1ccccc1	9	?	20%[46.1 µM]	1%	-3
O=[N+]([O-])c1ccc(NC(=S)NCCc2ccccc2)cc1	64*	?	?	5%	28*
CCOCc1nnc(NC(=O)CSc2ccccc2)s1	-10	-3%[46.1 µM]	1%	-11%	2
Cc1ccccc1C(=O)NC(=S)Nc1ccc2[nH]c(=O)[nH]c2c1	-7	.	.	8%	-1
CCc1ccc2[nH]c(C(=O)Nc3ccc(C)c(F)c3)cc2c1	39*	-6%[46.1 µM]	0%[46.1 µM]	0%	17*
CC(=O)Nc1ccc(S(=O)(=O)Nc2nc3ccccc3nc2N2CCc3ccccc3C2)cc1	103*	0%	?	0%	47*
COc1ccc(-n2nc(C(=O)NCC(=O)N3CCCC(C)C3)c3ccccc3c2=O)cc1Cl (stereo not given)	36*	-27%[46.1 µM]	?	-1%	17*
COc1ccc(NC(=O)OC(C)C)cc1	68*	?	?	5%	29*
CCN(CC(=O)Nc1ccc2c(c1)OCCO2)C(=O)/C=C/c1ccc(OC)cc1OC	60*	13%	-12%	41%	28*
CC1CC(Nc2ccccc2)c2ccccc2N1C(=O)c1ccncc1 (stereo not given)	-10	10µM*	-24%	-9%	-5
SMILES	Shiga inhibitor	Marburg entry inh	LASV entry inh	AMA1-RON2 inh	CHX counter
CCCCNC(=O)Nc1ccccn1	31	9%	?	-4%	10
CC(=O)c1ccc(OCCCC(=O)OCc2nnc(-c3ccc(Cl)cc3)o2)cc1	-9	7%	-3%	24%	1
COc1cccc(NC(=O)CCc2c(C)nn(-c3ccc(N4CCOCC4)nn3)c2C)c1	23	4%[46.1 µM]	1%[46.1 µM]	3%	11
Cc1cc2c(cc1C)NC(CC(=O)NCc1ccccc1)C(=O)N2 (stereo not given)	61*	14%	?	-1%	26*
COc1ccc(/C=C2/SC(=S)N(CCCC(=O)Nc3ccccc3C(=O)O)C2=O)cc1	-10	7.9µM*	2.8µM*	-7%	-10
O=C(CSCc1c(F)cccc1Cl)Nc1ccccc1C(=O)N1CCOCC1	-6	6%	21%	14%	1
OCc1cn(-c2ccccc2)nc1-c1cc2ccccc2o1	100*	.	.	0%	55*
